Assay outcomes: PubChem BioAssay, NMMLSC
CIT2-GFP yeast: modulators of CIT2-GFP expression in yeast, primary screen, S. cerevisiae, GFP fusion, multiplex flow cytometry, MLPCN library; S. cerevisiae CIT2-GFP strain, 3 h; 100 means same as DMSO wells; GFP response vs DMSO, % at 10 µM; hit rate 0.065% among 320,000;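 active = GFP response relative to DMSO above a set limit, near the screen mean plus 3 SD, cut at about 150% in these data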;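 also: ratio of well median GFP fluorescence to mean of DMSO wells on the plate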
LAP4 TOR yeast: modulators of LAP4-GFP expression in yeast, primary screen, S. cerevisiae, multiplex flow cytometry, MLPCN library | 3 h; median GFP as percent of DMSO wells | GFP response vs DMSO, % at 10 µM | hit rate 0.34% among 320,000;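 active = GFP response vs DMSO above a set limit, about the screen mean plus 3 SD, cut at about 150% in these data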
AGP1-GFP MLPCN: modulators of AGP1-GFP expression in yeast TOR pathway, primary screen, cell-based, multiplex flow cytometry, S. cerevisiae, MLPCN library | AID 2066, 2009 | 3 h; GFP as percent of DMSO wells | GFP response vs DMSO, % at 10 µM | hit rate 0.02% among 320,000;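 active = GFP response relative to DMSO above a set limit, near screen average plus 3 SD, cut at about 150% in these data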;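 also: median GFP channel fluorescence of the gated AGP1 strain per well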
RPL19A-GFP yeast: RPL19A-GFP expression modulators in yeast, primary screen, cell-based, S. cerevisiae, multiplex flow cytometry, MLPCN; AID 2025, 2009; hit rate 0.3% among 330,000; S. cerevisiae RPL19A-GFP strain, 3 h; active compounds read low; percent response vs DMSO, % at 10 µM;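 active = percent response vs DMSO below 50%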;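 also: median channel GFP fluorescence of the barcoded RPL19A-GFP strain; ratio of sample median GFP to plate DMSO average so 100% = DMSO; lower means less RPL19A-GFP as with rapamycin TOR inhibition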
MEP2-GFP yeast: modulators of MEP2-GFP levels in yeast, primary screen, S. cerevisiae, multiplex flow cytometry, MLPCN library. hit rate 0.51% among 330,000. S. cerevisiae MEP2-GFP strain, 3 h; 100% = DMSO control level. GFP response vs DMSO, % at 10 µM;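 active = GFP response versus DMSO above a set limit, roughly screen mean plus 3 SD, cut at about 180% in these data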;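 also: median GFP fluorescence of the barcode-gated MEP2-GFP cells per well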
LAP4 cherry2: LAP4-GFP expression modulators in yeast, confirmation, cell-based, second cherry pick, flow cytometry | shares compounds with LAP4 TOR yeast | S. cerevisiae LAP4-GFP strain, 3 h | GFP response vs DMSO, % at 10 µM | hit rate 20% among 590;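 active = GFP signal as percent of the solvent control above about 150%, meaning raised reporter expression, limit read from the data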;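 also: ratio of well median GFP fluorescence to plate DMSO mean so 100% = DMSO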
MEP2 cherry2: modulators of MEP2-GFP levels in yeast, confirmation, S. cerevisiae, flow cytometry GFP, second cherry picks | AID 2622, 2010 | S. cerevisiae MEP2-GFP strain, 3 h | hit rate 10% among 590 | shares compounds with LAP4 TOR yeast | GFP response vs DMSO, % at 10 µM;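 active = GFP signal above 150% of the solvent control wells, that is a rise of more than half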;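 also: median channel GFP fluorescence of all gated yeast cells per well; ratio of median GFP to plate DMSO average so 100% = DMSO level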
RPL19A-GFP pick2: RPL19A-GFP modulators in TOR pathway yeast, confirmation, cell-based, S. cerevisiae, flow cytometry, second cherry pick; S. cerevisiae RPL19A-GFP strain, 3 h; active compounds read low; 100% means same as DMSO wells; AID 2623, 2010; GFP response vs DMSO, % at 10 µM; shares compounds with LAP4 TOR yeast; hit rate 3% among 590;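 active = under 65% GFP response relative to DMSO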;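 also: median GFP channel fluorescence per well over the all cells gate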
CIT2-GFP pick2: modulators of CIT2-GFP expression in yeast, confirmation, flow cytometry, second cherry pick, single plex; shares compounds with LAP4 TOR yeast; S. cerevisiae CIT2-GFP strain, 3 h; DMSO control wells read 100%; GFP response vs DMSO, % at 10 µM; hit rate 8% among 590;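 active = GFP response vs DMSO above about 150%, limit read from the data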;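 also: median green fluorescence per well over all gated yeast cells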
AGP1-GFP pick2: AGP1-GFP expression modulators, hit retest, confirmation, cell-based, flow cytometry, S. cerevisiae, cherry pick set 2 | shares compounds with LAP4 TOR yeast | S. cerevisiae AGP1-GFP strain, 3 h | percent response vs DMSO, % at 10 µM | 590 tested, under 10 active;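 active = over 150 percent of DMSO response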;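 also: median GFP channel fluorescence over all cells without mother daughter split; sample median GFP divided by mean DMSO control so 100% equals DMSO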
s288c autofluor: compound autofluorescence in yeast s288c, dose response, artefact control for yeast TOR pathway GFP screen, s288c strain. shares compounds with LAP4 TOR yeast. S. cerevisiae s288c, 520 nm autofluorescence, flow cytometry, 3 h; active compounds read high; zero means same as solvent-only cells. fluorescence change (kMESF span) at 33 µM. 610 tested, under 10 active. AID 2757, 2010;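 active = fluorescence span over the dose series, or activity score, above about 33, limit read from the data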
* hit, by the source's call; · = not tested or not shown; [ ] = another dose, or the depositor's remark. Shown are actives, neighbours in structure and some others; about 0.93% of the full set was active somewhere.

SMILES | CIT2-GFP yeast | LAP4 TOR yeast | AGP1-GFP MLPCN | RPL19A-GFP yeast | MEP2-GFP yeast | LAP4 cherry2 | MEP2 cherry2 | RPL19A-GFP pick2 | CIT2-GFP pick2 | AGP1-GFP pick2 | s288c autofluor
COc1cc(/C=C2/C(=O)ON=C2c2ccccc2)ccc1O | 99 | 173* | 78 | 95 | 93 | · | · | · | · | · | 0.2
COCCNc1nc(C)cc(-c2cc(C(=O)NC3CCCC3)on2)n1 | 88 | 134 | 82 | 88 | 82 | · | · | · | · | · | ·
COc1ccc2c(c1)C(=O)N(c1ccccc1OC)C(=O)C2(C)C | 91 | 115 | 99 | 94 | 102 | · | · | · | · | · | ·
COc1ccc(CCNC(=O)c2cc3c(=O)n(C)c4ccccc4c3n2C)c(OC)c1 | 94 | 101 | 95 | 95 | 95 | · | · | · | · | · | ·
Cc1ccc([N+](=O)[O-])cc1NC(=O)CSc1n[nH]c(-c2cccnc2)n1 | 102 | 98 | 102 | 99 | 106 | · | · | · | · | · | ·
O=C(Nc1cccc(-c2csc(Nc3ccccc3)n2)c1)c1ccccc1 | 90 | 153* | 82 | 98 | 98 | 109 | 103 | 97 | 92 | 93 | 0.1
Cc1ccc(/C=N/Nc2ncc(Cl)cc2Cl)s1 | 91 | 298* | 86 | 81 | 118 | · | · | · | · | · | 0.41
CC(C)c1nc2sc3c(c2c(=O)[nH]1)CC(C)(C)OC3 | 99 | 104 | 107 | 116 | 117 | · | · | · | · | · | ·
COCCNc1nc2c(-c3cccc(C(F)(F)F)c3)nnn2c2ccccc12 | 97 | 106 | 94 | 95 | 114 | · | · | · | · | · | ·
Oc1c(CN2CCN(c3ccccc3)CC2)cc(Br)c2cccnc12 | 101 | 224* | 91 | 100 | 116 | · | · | · | · | · | 2.5
O=C1C(Cl)=C(Nc2ccccc2O)C(=O)N1CCc1ccccc1 | 98 | 99 | 97 | 103 | 104 | · | · | · | · | · | 0.4
COCCCNC(=O)c1cc2c(=O)n3cccc(C)c3nc2n(C(C)C)c1=N | 92 | 95 | 92 | 63 | 126 | 100 | 102 | 101 | 101 | 103 | ·
O=C1C2C3C=CC(C3)C2C(=O)N1/N=C/c1cc(Br)cc([N+](=O)[O-])c1O (configuration not stated) | 91 | 180* | 85 | 93 | 105 | 142 | 123 | 96 | 126 | 95 | ·
COCCCNC(=O)c1cc2c(-c3ccc(Cl)cc3)nn(C)c2s1 | 97 | 101 | 100 | 100 | 102 | · | · | · | · | · | ·
C[C@@H]1C(=O)OC[C@H]1NC(=O)OCc1ccccc1 | 96 | 95 | 102 | 100 | 101 | · | · | · | · | · | ·
CC1CCC(C(C)C)C(OP(=O)(c2ccc(N(C)C)cc2)C(O)c2cccnc2)C1 (configuration not stated) | 234*[may fluoresce green] | 150 | 113 | 119 | 232*[may fluoresce green] | 95 | 108 | 102 | 106 | 103 | ·
CCOc1ccccc1/C=C(\C#N)C(=O)NC1CC1 | 87 | 96 | 95 | 92 | 89 | · | · | · | · | · | ·
O=C(CC(=O)c1ccccc1)Nc1cc(C(F)(F)F)ccc1Cl | 92 | 99 | 94 | 106 | 105 | 100 | 112 | 101 | 102 | 99 | ·
Cc1ccc(-c2onc3ccc(C=O)cc23)cc1 | 86 | 109 | 88 | 93 | 89 | · | · | · | · | · | ·
CN(Cc1ccccc1C#N)S(=O)(=O)c1cccs1 | 103 | 99 | 101 | 110 | 106 | · | · | · | · | · | ·
O=C1/C(=C\c2ccc(O)c(O)c2)SC(=S)N1Cc1ccccc1 | 203* | 219* | 44 | 97 | 409* | · | · | · | · | · | 33*
Cc1ccc(NN2C(=O)C=C(c3ccc(Cl)cc3)C2=O)cc1 | 78 | 203* | 74 | 54 | 98 | · | · | · | · | · | 1.9
N#Cc1nccnc1S(=O)(=O)c1cccs1 | 67 | 251* | 86 | 67 | 77 | · | · | · | · | · | 0.61
CC(C)(C)C(=O)Nc1ccc(/C=C/C(=O)c2ccco2)cc1 | 97 | 108 | 95 | 103 | 109 | · | · | · | · | · | ·
O=C(Oc1oc(-c2ccco2)nc1C=Nc1ccccc1)c1ccco1 | 71 | 203* | 79 | 98 | 90 | · | · | · | · | · | 0.3
SMILES | CIT2-GFP yeast | LAP4 TOR yeast | AGP1-GFP MLPCN | RPL19A-GFP yeast | MEP2-GFP yeast | LAP4 cherry2 | MEP2 cherry2 | RPL19A-GFP pick2 | CIT2-GFP pick2 | AGP1-GFP pick2 | s288c autofluor
O=C(Oc1oc(-c2ccco2)nc1C=Nc1ccc(Cl)cc1)c1ccco1 | 102 | 230* | 82 | 91 | 96 | · | · | · | · | · | 0.21
Cc1cc(C(=O)N/N=C/c2ccc([N+](=O)[O-])o2)c(C)o1 | 77 | 90 | 78 | 103 | 102 | · | · | · | · | · | ·
Cc1ccc(Nc2ccc(-n3ccnc3)nn2)cc1C | 80 | 97 | 30 | 53 | 157 | 103 | 103 | 101 | 100 | 97 | ·
CCN(CC)CCN(C(=O)c1cccc(N2C(=O)CCC2=O)c1)c1nc2cc3c(cc2s1)OCO3 | 109 | 108 | 104 | 95 | 100 | · | · | · | · | · | ·
O=C1C2CC=CCC2C(=O)N1Nc1ccccc1 (configuration not stated) | 97 | 92 | 94 | 95 | 101 | · | · | · | · | · | ·
CCN(CC(=O)Nc1cc(S(=O)(=O)N2CCOCC2)ccc1Cl)Cc1ccccc1 | 754* | 670* | 229* | 215 | 790* | 96 | 93 | 99 | 103 | 97 | -0.1
Nc1nnnn1/N=C/c1cc(Br)ccc1O | · | · | · | 107 | 98 | · | · | · | · | · | ·
